# Screening results from PubChem.
# GIRK2 activator = Activators of human GIRK2-containing channels; HEK293 GIRK2/NPY4 cells, thallium flux fluorescence; activation (% efficacy), % for hits at 37.5 µM; 34,000 tested, under 10 active; AID 1259324;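 active = primary screen hit, no activity in plain HEK293 cells, and in GIRK2-only cells above 5% efficacy rising with concentration; inactive = the rest, including fluorescent compounds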;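 note: efficacy is normalized control-subtracted fluorescence 15 s after thallium addition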
# Target sequence (P48051 whole entry, looked up): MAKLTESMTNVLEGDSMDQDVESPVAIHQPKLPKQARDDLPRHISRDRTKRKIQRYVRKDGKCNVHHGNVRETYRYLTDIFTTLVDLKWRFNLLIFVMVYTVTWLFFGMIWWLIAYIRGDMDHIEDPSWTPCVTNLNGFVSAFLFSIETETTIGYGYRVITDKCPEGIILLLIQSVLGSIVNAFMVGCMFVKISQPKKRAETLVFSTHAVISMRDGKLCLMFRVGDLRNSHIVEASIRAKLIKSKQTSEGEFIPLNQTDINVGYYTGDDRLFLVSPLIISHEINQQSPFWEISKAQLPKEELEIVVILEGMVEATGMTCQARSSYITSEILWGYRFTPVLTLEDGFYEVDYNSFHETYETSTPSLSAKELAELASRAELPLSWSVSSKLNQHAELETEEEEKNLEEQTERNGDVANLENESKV
# AMPAR-TARP mod = GluA2-stargazin AMPA receptor complex modulation | HEK293 GluA2+stargazin, membrane potential dye (FDSS), glutamate EC50; hits were called plate by plate, in both directions | calls only at 30 µM | 40,000 tested, 3.5% active | AID 1259245;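 active = any of four per-well response measures lying three or more SD from its plate-wide compound average, in either direction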
# Calls only; - = inactive; . = not tested or not shown; + = active, no number. Many of the other results were omitted from the sample, so hits are more common in it than they were.
SMILES,GIRK2 activator,AMPAR-TARP mod
CCOC(=O)C1CCN(CC(O)COc2ccccc2Br)CC1 (stereo not given),-,-
O=C(c1nc2ccccc2s1)N(CCc1ccccc1)Cc1ccccn1,-,+
COc1ccc(S(=O)(=O)N2CCN(c3ccc(-c4cccs4)nn3)CC2)cc1OC,-,-
CCOC(=O)C1CCN(C(=O)Cc2csc(Nc3ccccc3)n2)CC1,-,-
O=S(=O)(NC1CCCC(O)C1)C1CC1 (stereo not given),-,-
CS(=O)(=O)N1CCC(Cn2c(C(F)(F)F)nc3ccccc32)CC1,-,-
Cc1ccc(-c2c(C)nn3c(NCCN4CCOCC4)cc(C)nc23)cc1,-,-
Cc1noc(C2CN(C(=O)c3cnn(-c4ccccc4)c3C)C2)n1,-,-
CCCCCn1c(=O)c2c(nc3n2CC(C)CN3c2ccccc2OC)n(C)c1=O (stereo not given),.,-
Cc1c(C)n2c3c(=O)n(CC(=O)OCc4ccccc4)c(=O)n(C)c3nc2n1-c1ccccc1,.,-
COc1cc(/C=C/C(=O)Nc2nncs2)cc(OC)c1OC,-,+
Cn1cccc1C(CNC(=O)C1CCN(S(C)(=O)=O)CC1)N1CCCC1 (stereo not given),-,+
CN(C1CCCC1)S(=O)(=O)c1ccc(C(=O)Nc2ncnc3sccc23)cc1,.,-
COc1ccccc1CNC(=O)C(=O)NCCC1CCCCN1S(=O)(=O)c1ccccc1 (stereo not given),.,+
Cc1onc(-c2ccccc2Cl)c1C(=O)Nn1cnc2c(cnn2C(C)(C)C)c1=O,-,-
O=S(=O)(c1ccccc1Cl)N1CCN(c2ccc(-c3cccnc3)nn2)CC1,-,-
Cc1nc(Nc2ccc(NC(=O)C(C)C)cc2)cc(-n2cccn2)n1,-,-
COc1cc(OC)cc(C(=O)Oc2c(S(=O)(=O)c3ccc(C)cc3)c(C)nn2C(C)(C)C)c1,.,+
O=C(NCCCc1ccccc1)N1CC(c2nc(-c3cccnc3)no2)C1,.,-
COc1ccc(-c2nnc3ccc(OCCNC(=O)c4ccccc4Cl)nn23)cc1,-,-
Cc1ccc(S(=O)(=O)Nc2ccc(C(=O)NCCC(C)C)cc2)cc1,.,-
CC(C)(C)n1ncc2c(=O)n(NC(=O)c3cc([N+](=O)[O-])ccc3Cl)cnc21,-,-
COc1ccc(S(=O)(=O)N2CCCc3cc(NC(=O)C(C)(C)C)ccc32)cc1,.,+
CNC(=O)Cc1ccc(NC(=O)COc2ccccc2F)cc1,-,-
Cc1ccc(C(CNC(=O)c2cccs2)N2CCOCC2)cc1 (stereo not given),-,-
SMILES,GIRK2 activator,AMPAR-TARP mod
COc1cccc(-c2nnc3ccc(OCCNC(=O)Nc4cccc(C)c4)nn23)c1,-,-
CCOC(=O)C1CCN(C(=O)Cc2csc(Nc3cccc(C(F)(F)F)c3)n2)CC1,-,+
COc1cccc(C(CNC(=O)C2CCN(S(C)(=O)=O)CC2)N2CCOCC2)c1 (stereo not given),-,-
Cc1ccc(S(=O)(=O)N2CCCCC2CC(=O)NC2CCCCCC2)cc1 (stereo not given),.,+
O=C(CC1SC(=O)N(Cc2ccccc2)C1=O)Nc1ccc([N+](=O)[O-])cc1 (stereo not given),-,+
COc1cccc(C(CNC(=O)c2cccc([N+](=O)[O-])c2C)N2CCOCC2)c1 (stereo not given),-,+
CCOC(=O)c1csc(NC(=O)c2cc3ccccc3o2)n1,.,+
Cc1c(NC(=O)c2nc(-c3cnccn3)no2)c(=O)n(-c2ccccc2)n1C,-,-
O=C(NCc1ccccc1)C(=O)c1cn(CC(=O)N2CCOCC2)c2ccccc12,.,-
O=c1ccc(-c2ccc(Cl)cc2)nn1CCCNS(=O)(=O)CCc1ccccc1,-,-
COc1ccc(S(=O)(=O)NCC2CCN(Cc3ccco3)CC2)cc1F,-,-
CCOc1ccccc1C(=O)NCCCn1nc(-c2ccco2)ccc1=O,-,.
CC(O)(CNC(=O)CCSc1ccccc1)C1CC1 (stereo not given),-,-
CC(C)n1c(=O)c2nscc2n(CC(=O)Nc2ccc3c(c2)OCCO3)c1=O,-,-
Cc1ccnc(C(=O)Nc2ccncc2)n1,-,+
COc1ccc(S(=O)(=O)N2CCCCC2CC(=O)NCc2ccc(Cl)cc2)cc1 (stereo not given),.,-
COc1cccc(C(=O)NCC(O)(c2cccs2)C2CC2)c1OC (stereo not given),-,-
O=C(CC1CCCCN1S(=O)(=O)c1ccccc1)NC1CCCCC1 (stereo not given),.,+
Cc1cn2c3c(=O)n(Cc4ccccc4F)c(=O)n(C)c3nc2n1CCCN(C)C,-,+
Cc1ccc(S(=O)(=O)N2CCCc3ccc(NS(=O)(=O)c4ccc(F)cc4)cc32)cc1,-,+
Cc1cc(C)c(S(=O)(=O)NC(C)(C)C)cc1N(C)S(=O)(=O)c1ccc(Cl)cc1,.,-
O=C(NCC(O)(c1ccccc1)C1CC1)c1ccccc1C(F)(F)F (stereo not given),.,-
O=C(Nc1cccc(-c2cnc3n2CCC3)c1)c1ccc(Br)o1,-,+
CCCCOc1ccc(C(=O)Nc2ccc(OC)c(N3CCCCC3=O)c2)cc1,-,-
O=C(NCCn1nc(-c2cccs2)ccc1=O)NC1CCCCC1,-,-
SMILES,GIRK2 activator,AMPAR-TARP mod
COc1cccc(C(=O)Nc2nnc(-c3ccc(C)c(C)c3)o2)c1,-,-
Cc1nccn1CC1CCN(S(=O)(=O)c2cccs2)CC1,-,-
O=S(=O)(Nc1ccc2c(c1)N(S(=O)(=O)c1ccccc1)CCC2)c1ccc(F)cc1,.,-
O=C(NCC(O)c1ccsc1)C1CC1 (stereo not given),-,-
Cc1c(C)c(C)c(S(=O)(=O)NCCC(O)c2ccco2)c(C)c1C (stereo not given),-,+
O=C(NCCOc1ccc2nnc(-c3ccccc3)n2n1)Nc1cccs1,-,+
CCOC(=O)C1CCN(C(=O)C2(c3cccs3)CCOCC2)CC1,-,-
COc1ccc(CCNC(=O)CC2CCCCN2S(=O)(=O)c2ccc(Cl)cc2)cc1OC (stereo not given),.,+
CSCCC(C)(O)CNS(=O)(=O)c1ccc(Br)s1 (stereo not given),.,-
Cc1ccc(N2CC(C(=O)Nc3ccc(N4CCC(C)CC4)cc3)CC2=O)cc1 (stereo not given),.,-
COc1ccc(OC)c(-c2ccc(=O)n(Cc3cccc4ccccc34)n2)c1,-,+
CC1(C)N=C(SCC(=O)Nc2ccc(F)cc2F)C(c2ccc(Cl)cc2)=N1,-,+
COc1ccc(-c2nnc3ccc(OCCNC(=O)c4cccs4)nn23)cc1OC,-,-
COCc1cc(=O)[nH]c2cc(NC(=O)CSCc3ccccc3)ccc12,-,.
COc1ccc(-c2nnc3ccc(OCCNC(=O)c4ccccc4)nn23)cc1OC,-,-
O=C(Nc1ccc(F)c(Cl)c1)N1CCN(c2ccc3nncn3n2)CC1,-,-
Cc1cccc(C)c1NC(=O)COc1ccc2c(C)cc(=O)oc2c1C,.,-
CCCCn1c(SCc2nc(-c3cc(OC)cc(OC)c3)no2)nc2ccsc2c1=O,-,-
COCCNC(=O)Cn1nc2c(c1NC(=O)c1ccc(Br)o1)CSC2,-,-
COc1ccc(-c2nnc3ccc(OCCNC(=O)c4ccco4)nn23)cc1,-,+
COCCn1c(=S)[nH]c2cc(C(=O)NCc3ccccn3)ccc2c1=O,-,-
CS(=O)(=O)N1CCN(C(=O)C2CC(=O)c3ccccc32)CC1 (stereo not given),-,-
O=C(NCC(O)(c1ccco1)C1CC1)NC1CCCCC1 (stereo not given),-,+
Cc1cc(NC(=O)c2c(F)cccc2F)n(-c2nc3c(cnn3-c3cccc(Cl)c3)c(=O)[nH]2)n1,-,-
